From PubChem
TDP1 cell CPT – DT40-hTDP1 cell growth loss with CPT; chicken DT40 Tdp1-/-;hTDP1 cells + 20 nM CPT, ATP luminescence, 48 h; Potency, µM (doses to about 46.2 µM), inactives show at the top dose activity change, negative = growth inhibition, usual class: inhibitors; actives 12% (n = 420,000); AID 686979; note: potency is the fitted concentration of half-maximal effect; % is set by controls: 0 for no effect and ±100 for the full control effect; nearly all actives have a fitted effect of over 55% in size
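Chicken DT40 Tdp1-/- cells stably complemented with human TDP1 were seeded at 400 cells/well in medium containing 20 nM camptothecin, exposed to pin-transferred compounds, and grown at 37 °C for at least 48 hr. Viability was read as ATP luminescence.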
DRD3 agonist – D3 dopamine receptor (human) agonism. P35462. D3R DiscoveRx beta-arrestin cells, luminescence, 90 min. max activation, %. actives 0.58% (n = 410,000). AID 652048; in the data active = max activation above about 30%; note: 0% is about no effect
Target sequence (P35462 whole entry, looked up): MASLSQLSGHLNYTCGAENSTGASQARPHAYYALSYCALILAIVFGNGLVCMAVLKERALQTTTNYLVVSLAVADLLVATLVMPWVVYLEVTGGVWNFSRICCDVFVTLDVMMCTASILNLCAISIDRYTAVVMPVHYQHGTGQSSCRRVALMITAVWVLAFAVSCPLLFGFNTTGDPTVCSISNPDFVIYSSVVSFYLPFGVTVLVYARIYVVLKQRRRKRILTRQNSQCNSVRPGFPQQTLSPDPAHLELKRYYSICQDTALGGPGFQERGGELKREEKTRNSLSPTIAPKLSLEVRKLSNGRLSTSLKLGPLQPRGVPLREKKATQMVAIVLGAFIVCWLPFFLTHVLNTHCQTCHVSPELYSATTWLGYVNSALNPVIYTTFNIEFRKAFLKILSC
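Cells at 1500/well, incubated overnight, then treated with pinned compounds (dopamine as control) for 90 min at 37 degrees C. DiscoveRx reagent added for 30 - 60 minutes at room temperature; luminescence read.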
ClpP mod – qHTS Assay for Activators of ClpP | ATP-dependent Clp protease proteolytic subunit (Bacillus subtilis (strain 168)), P80244 | purified B. subtilis ClpP, FRET peptide cleavage, 20 min | Potency, µM (titrated, usually from 57.5 µM), for the others: top-dose activity change, negative = active | actives 1.9% (n = 340,000); active = well fitted falling curve with a large enough effect; inconclusive = small, poorly fitted or top-dose-only effect; inactive = no such curve, though single readings can be large or run the other way; note: potency is the fitted concentration of half-maximal effect; the source files actives as falling curves though it sought activators and does not explain the sign; nearly all actives have a fitted effect of over 65% in size
Target sequence (P80244 whole entry, looked up): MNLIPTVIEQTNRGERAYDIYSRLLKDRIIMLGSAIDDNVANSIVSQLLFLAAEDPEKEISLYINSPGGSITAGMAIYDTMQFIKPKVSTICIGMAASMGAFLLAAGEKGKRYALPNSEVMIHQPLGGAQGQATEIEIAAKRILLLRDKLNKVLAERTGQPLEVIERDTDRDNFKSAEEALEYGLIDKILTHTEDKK
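FRET quenching reversal measured ClpP activation: 10 microg/mL B. subtilis ClpP at pH 8 with the FRET-FV decapeptide, read at 430 nm after 320 nm excitation. The 20-min minus 0-min signal was scaled between DMSO/no-enzyme wells and ADEP (5.8 microM final).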
IL-1B inflam inh – inhibitors of inflammasome signaling (IL-1 beta secretion); THP-1 LPS/ATP IL-1B secretion, AlphaLISA, 16 h; hits give low values; activity change, % at 57.5 µM; AID 743279; actives 4.7% (n = 360,000); in the data active = activity change below about -50%; inconclusive = mostly about -30% to -49%; note: % is set by controls: 0 for no effect and ±100 for the full control effect
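THP-1 cells pretreated 1 hr with compounds (up to 57.5 uM final), then stimulated with LPS (250 ng/mL final) plus ATP (1.25 mM final); secreted IL-1B measured by AlphaLISA after 16 hr, decreased signal indicating inhibition.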
DRD3 antagonist – blocks the human D3 dopamine receptor; P35462; D3R cells, DiscoveRx beta-arrestin luminescence, antagonist mode; hits give low values; max response, negative = inhibition, %; actives 2.5% (n = 360,000); in the data active = max response below about -50%; inconclusive = no clear call, values can overlap the other calls; note: % is set by controls: 0 for no effect and ±100 for the full control effect
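Cells expressing the human receptor were seeded at 1500 cells/well, incubated overnight at 37 degrees C in 5% CO2, then exposed to library compounds with dopamine controls for 90 minutes at 37 degrees C before luminescent detection.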
DT40 TDP1 no CPT – qHTS for Inhibitors of human tyrosyl-DNA phosphodiesterase 1 (TDP1): qHTS in cells in absence of CPT | AID 686978, 2013 | Potency, µM (doses to about 46.2 µM), inactives show at the top dose activity change, negative = growth inhibition, most hits filed as inhibitors | actives 15% (n = 420,000) | DT40 Tdp1-/- hTDP1 cells, no CPT, ATP luminescence, 48 h; note: potency is the fitted concentration of half-maximal effect; % is set by controls: 0 for no effect and ±100 for the full control effect; nearly all actives have a fitted effect of over 55% in size
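Cells were dispensed at 400 per well, compounds added by pin tool, plates incubated ≥48 hr at 37 °C, then CellTiter-Glo added for 30 min at room temperature before luminescence reading. Line: DT40 Tdp1-/- complemented with hTDP1; camptothecin omitted.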
The depositor's hits bear a star; u = inconclusive; x = no result shown. Shown are actives, neighbours in structure and some others; about 21% of the full set was active somewhere. Unless noted, calls come from the whole dose curve; as a rule, active = well fitted inhibition curve with a large enough effect; inconclusive = small, poorly fitted or top-dose-only effect; inactive = flat fitted curve, though single readings scatter.

SMILES | TDP1 cell CPT | DRD3 agonist | ClpP mod | IL-1B inflam inh | DRD3 antagonist | DT40 TDP1 no CPT
Cc1ccc(Cc2c(C3CCCCC3)nc3c(C)cc(Br)cn23)cc1 | u | -4.4 | -16.6% | 36.5 | u | -18.1%
O=C(Nc1ccccc1)N1CCN(c2ccccn2)CC1 | -10.5% | 5.3 | u | -4.1 | -0.8 | -18.9%
COc1cc(NC(=O)Cc2cccc3ccccc23)c(C(=O)O)cc1OC | -14.6% | -2.1 | -4.2% | 11.3 | 0.5 | 18.1%
COc1ccc(NC(=O)C2Cc3c(-c4cccc(F)c4)ccnc3O2)cn1 (configuration not stated) | u | 2.5 | -0.9% | -15.7 | 46.0 | 16.4µM*
O=C(C1=C[C@@H](c2ccc3c(c2)OCO3)C[C@@H](OCc2ccc(CO)cc2)O1)N1CCOCC1 | -1.4% | -4.8 | 0.6% | -8.8 | 19.2 | -11.9%
OC(c1ccc2c(c1)CN(Cc1ccc3nsnc3c1)CCO2)C1CCCCC1 (configuration not stated) | 5.2% | x | x | x | x | -4.0%
CC1(C)Cc2ccccc2C(NNC(=O)c2cccnc2)=N1 | -3.4% | -14.0 | 17.8µM* | 2.7 | 1.7 | -17.0%
CCOC(=O)N1C(=O)[C@](CC)(c2ccccc2)N1C(=O)OCC | 8.2µM* | 4.3 | 2.0% | -97.6* | u | u
O=[N+]([O-])c1cc(-c2cnc3ccccc3n2)ccc1Oc1ccc(Cl)cc1 | 18.4µM* | -17.3 | 0.1% | 30.8 | u | u
CCNC(=S)Nc1ccc(Cl)c([N+](=O)[O-])c1 | -16.0% | -0.3 | x | -88.9* | 3.4 | u
Cc1ccccc1C(=O)N1CCc2c(cnc(C)c2CNC(=O)CN2CCCCC2)C1 | 2.8% | x | x | x | x | -11.3%
Cc1cc2nc(-c3ccc(F)cc3)c(CC(C)(C)C)n2c(C)c1Br | 25.9µM* | -7.1 | -6.5% | 42.4 | -18.8 | 20.6µM*
Cc1ccc(S(=O)(=O)N(C)c2ccc(OCc3cccc(C)c3)cc2)cc1 | u | -12.9 | 22.4µM* | 0.0 | -10.6 | 18.4µM*
Cc1cc(=O)[nH]c(SCC(=O)c2ccccc2)c1C#N | -15.5% | 3.0 | -1.4% | -2.2 | -25.7 | -8.7%
Cc1cccc(N(Cc2ccccc2)C(=O)CSC(C)C(=O)Nc2cc(C)on2)c1 (configuration not stated) | u | 2.8 | 0.4% | 6.0 | 12.4 | 18.4µM*
Cc1ccc(NC2=C(Cl)C(=O)OC2OC(=O)c2ccco2)c(C)c1 (configuration not stated) | u | 1.0 | -2.6% | 0.0 | -6.9 | -44.6%
O=C(c1ccc(C(F)(F)F)cc1)C1CCCN(Cc2cccn2-c2ncccn2)C1 (configuration not stated) | u | -3.8 | 1.2% | -72.9* | -9.4 | 25.9µM*
CCn1c(/C=C/c2cc(Br)ccc2O)nc2ccccc2c1=O | u | 8.0 | 75.0% | -57.6* | 9.5 | u
CCc1ccccc1N(CC(=O)NC(C)(C)C)C(=O)CCC(=O)Nc1ccccn1 | -6.2% | 0.0 | 0.0% | -0.9 | -2.4 | -15.2%
O=C(NCC(c1ccco1)N1CCN(c2ccccc2)CC1)C(=O)NC1CC1 (configuration not stated) | -0.3% | 3.6 | -3.6% | -6.6 | -6.2 | 1.8%
NS(=O)(=O)c1cccc(C(=O)NC2CCSc3ccccc32)c1 (configuration not stated) | 9.2% | -7.0 | x | -0.7 | 11.7 | -10.5%
CC(=O)N/N=C(\N)c1nonc1N | 4.9% | 1.9 | -3.5% | 12.6 | 25.6 | -7.2%
CC(=O)Nc1cccc(OCCCNC(=O)C2CCC2)c1 | 4.6% | -5.4 | x | -4.2 | 21.5 | -2.4%
Cc1cc(C)cc(NC(=O)C2CCCN2S(=O)(=O)c2ccc3c(c2)n(C)c(=O)c(=O)n3C)c1 (configuration not stated) | 4.2% | 2.4 | -6.9% | 15.7 | -10.2 | -3.2%
CC1CCCN(c2ccc(C(=O)Nc3ccc4c(c3)OCO4)cc2[N+](=O)[O-])C1 (configuration not stated) | u | -7.7 | 1.1% | -66.0* | 17.0 | 20.6µM*
SMILES | TDP1 cell CPT | DRD3 agonist | ClpP mod | IL-1B inflam inh | DRD3 antagonist | DT40 TDP1 no CPT
CSc1ncc(C(=O)N2CCN(c3cccc(Cl)c3)CC2)c(C)n1 | u | -2.2 | -0.3% | x | x | 16.4µM*
CC1CCC(NC(=O)C2CCN(c3c4c(nc5ncnn35)CCC4)CC2)CC1 (configuration not stated) | u | 7.6 | x | 39.7 | 8.1 | 16.4µM*
CCc1cc(C(=O)c2ccccc2)c(N)s1 | 25.9µM* | 4.7 | x | -8.5 | 7.5 | u
CN(CC(=O)Nc1ccccc1C(F)(F)F)C(=O)COc1ccccc1Cc1ccccc1 | u | 1.8 | 1.4% | -14.4 | 3.5 | 16.4µM*
COC(C[C@@H]1O[C@H]1C(=O)[C@@H](C)OCc1ccccc1)OC | 18.4µM* | -7.7 | 0.5% | u | 2.7 | -70.1%
COc1cccc(NC(=O)CN(C)C(=O)[C@@H]2CCCN2C(=O)c2cccs2)c1 | -26.9% | -1.4 | 0.1% | -13.5 | -4.8 | u
Cc1ccccc1CNC(=O)c1cnc2sc(N3CCC(C)CC3)nn2c1=O | -23.1% | -7.3 | 1.3% | x | x | -27.5%
COC(=O)Nc1nc2ccc(S(=O)c3ccccc3)cc2[nH]1 (configuration not stated) | u | -5.3 | x | x | x | 8.41µM*
Cc1c(CCNC(=O)c2ccc(Br)o2)sc2nc(-c3ccc(F)cc3)nn12 | 11.6µM* | 10.3 | -2.5% | x | x | 4.61µM*
CCCCc1c(O)c2ccccc2[nH]c1=O | -9.5% | 7.7 | 25.1µM* | -9.3 | 2.3 | -2.2%
COc1ccc2nc(SCC(=O)NCc3ccccc3)[nH]c2c1 | -3.6% | 8.9 | -2.9% | 36.1 | 6.8 | 1.2%
